This is an account of results in PubChem BioAssay AID485317 (Broad Institute, 2010).

Each structure is given as a SMILES string. Screen size: about 290,000 compounds; about 11,000 (3.8%) were called active. Only a selection was taken, and actives are over-represented in it overall. A number with no mark means an inactive call.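 How the source made its calls: active means mean replicate inhibition above about 79%, with every replicate also reaching it (limit read from the data); inconclusive means only one of the two criteria met; inactive means mean below limit and not every replicate reaching it.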

What is called inhibition is the change of the read-out against control, counted positive when it falls.

The target of this assay is FAD-linked sulfhydryl oxidase ALR (Homo sapiens) (UniProt P55789). Kind of assay: ALR-catalysed DTT oxidation blockers – biochemical, H2O2 detection, HRP-luminol luminescence, single point, primary screen (AID 485317). The note with it: purified ALR, stronger effect = higher value, concentration not given here.
Sequence of FAD-linked sulfhydryl oxidase ALR (Homo sapiens) (P55789 whole entry, looked up): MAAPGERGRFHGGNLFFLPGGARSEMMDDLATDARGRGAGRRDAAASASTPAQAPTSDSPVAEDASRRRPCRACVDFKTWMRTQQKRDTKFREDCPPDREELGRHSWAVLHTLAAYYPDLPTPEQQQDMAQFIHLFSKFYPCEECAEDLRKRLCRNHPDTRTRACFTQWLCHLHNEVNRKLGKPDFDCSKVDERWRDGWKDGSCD
For `Cc1c(NC(=O)CN(C)CC(=O)Nc2ccc(F)c(F)c2F)c(=O)n(-c2ccccc2)n1C`, the inhibition is -2.04%.
With `COc1cccc(N2CCN(c3ccc4nnc(CCC(=O)N5CCN(C)CC5)n4n3)CC2)c1` the figure was 98.2% (active); with `COc1ccc(C2=NN(C(=O)CSc3nnnn3C)C(c3ccco3)C2)cc1` (stereo not drawn), 3.36%.
With `CCOc1ccc(OCC(=O)OC(C)C(=O)NC2CCCCC2C)cc1` (stereo not drawn), the inhibition was -1.89%.
As for `Nn1c(SCC(=O)Nc2ccc3c(c2)CCC3)nnc1C1CC1`, the inhibition was 98.6% (active).
As for `CCOc1ccccc1NC(=O)C1CCC(CNc2c(N3CCOCC3)c(=O)c2=O)CC1` (stereo not drawn), the inhibition is -8.1%.
With `CC1(C)CC(=O)C=C(c2ccc3ncccc3c2)C1` the figure was -1.35%; with `O=C(NCCCN1CCOCC1)c1ccccc1NS(=O)(=O)c1ccc(Br)cc1`, -9.12%.
Consider `COc1ccc(-c2sc3ccc(OC)cc3c2C#Cc2ccccn2)cc1`, for which the inhibition was 0.498%.
Then `c1ccc(-c2cc(-c3ccccc3)[nH]n2)cc1`, with -15.4%; and `O=C1CSc2ccc(C(=O)NCc3ccccn3)cc2N1`, with -5.07%.
With `O=C(CCc1ccc(S(=O)(=O)N2CCOCC2)cc1)OCC(=O)c1ccc(Br)cc1` the figure was 3.41%; with `CCN(CC(=O)Nc1c(F)cccc1F)C(=O)c1ccc(S(=O)(=O)N2CCCCC2)cc1`, -1.01%; with `O=C(COc1ccccc1Cl)N1N=C(c2cccs2)CC1c1ccco1` (stereo not drawn), 12.6%.
With `Cc1ccccc1OCC(=O)NNC(=O)c1ccc(-n2cncn2)c([N+](=O)[O-])c1` the figure was -24.1%.
For the molecule `COc1cccc(OC)c1C(=O)Nc1sc2c(c1C(N)=O)CCCC2`, the inhibition was -6.93%.
As to `CCOc1ccc(S(=O)(=O)Nc2cccc(C(=O)NCC3(N4CCCCC4)CCCCC3)c2)cc1`, the inhibition is -4.42%.
With `COc1cc(-c2nn3c(-c4cccc(C)c4)nnc3s2)cc(OC)c1OC`, the inhibition was 1.6%.
Regarding `COc1cc(/C=N/NC(=O)c2cc(-c3ccccc3C)nc3ccccc23)cc(OC)c1O`, the inhibition was -3.08%.
Turning to `O=C1NC(Cc2ccc(O)cc2)c2nc3ccc(Cl)cc3c(=O)n2-c2ccccc21` (stereo not drawn), the inhibition was 1.75%.
With `COc1ccc(-c2cc(C(=O)N(C)CC(=O)Nc3ccccc3Cl)c3ccccc3n2)cc1OC` the figure was -3.41%; with `CC(Sc1ccccc1F)C(=O)Nc1cccc(S(=O)(=O)N2CCOCC2)c1` (stereo not drawn), -3.71%.
Then `C=CCn1c(SCc2ccc(C(=O)NCCO)cc2)nc2ccccc2c1=O`, with 98.7% (active).
As to `O=C(CSc1nnc(Nc2ccccc2F)s1)NC1CCCC1`, the inhibition is -1.36%.
With `C=CC[C@@H](CC(=O)N[C@@H](CO)Cc1ccccc1)C(=O)N[C@H](COC(=O)[C@H](CC=C)CC(=O)OC(C)(C)C)Cc1ccccc1` the figure was 0.393%; with `Cc1ccc(Cl)cc1NC(=O)C1CCCN(c2cnccn2)C1` (stereo not drawn), -6.26%; with `O=C(NNC(=O)c1cccc(S(=O)(=O)Nc2ccc(Cl)cc2)c1)c1ccc(=O)[nH]c1`, -5.3%.
On to `CCOc1ccc(N=Cc2c(O)n(-c3cccc(C)n3)c(=O)c3ccccc23)cc1`, for which the inhibition is -11.1%.
In the case of `COc1cccc(NC(=S)NCc2ccccn2)c1`, the inhibition was -3.74%.
With `Cc1ccc(SCC(=O)Nc2nncs2)cc1` the figure was -6.08%; with `Cc1onc(C(=O)NN)c1-c1csc(COc2ccccc2)n1`, -2.47%.
Then `Cc1nc2c(c(C)nn2-c2ccccc2)c(C)c1C`, with -7.19%.
As to `COc1ccc(-c2onc3ccc(C(C)=O)cc23)cc1`, the inhibition was -6.5%.
For the molecule `Cc1csc(=NC(=O)c2ccccc2)n1CCO`, the inhibition was 99% (active).
With `CC1CCN(C(=O)COC(=O)c2cc(=O)[nH]c3ccccc23)CC1` the figure was 2.67%; with `COc1ccc(Cl)cc1NC(=O)COC(=O)c1ccc(Br)o1`, 3.97%; with `Cc1ccc(N/N=C2\COC(C)(C)CC2=O)cc1`, 98.6% (active).
With `COc1ccc(C(CNC(=O)c2cccc(NS(=O)(=O)c3ccc(C)c(F)c3)c2)N2CCCC2)cc1` (stereo not drawn), the inhibition is -7.21%.
Then `CC(=O)NCCn1c(SCC(=O)Nc2ccc(C)cc2)nc2ccccc2c1=O`, with -3.53%; and `CCn1nc(C(=O)Nc2ccc(N3CCOCC3)cc2)c2ccccc2c1=O`, with -11.2%; and `C=CCn1c(SCc2cccc(F)c2)nc2cc(C(=O)N3CCC(C(N)=O)CC3)ccc2c1=O`, with 82.8% (active).
Then `CCCCNc1c(-c2ccc(OC)c(Sc3ccc(OC)cc3)c2)nc2ccc(Cl)cn12`, with -8.2%; and `COc1ccccc1N1CCN(C(=O)C2Cc3ccccc3CN2C(=O)c2ccco2)CC1` (stereo not drawn), with 19.8%.
Regarding `N#Cc1cccc(Nc2c3c(nc4ccccc24)CCCC3)c1`, the inhibition was -9.75%.
As for `Cc1cc(C)cc(OCC(=O)O/N=C(\N)Cc2ccc([N+](=O)[O-])cc2)c1`, the inhibition is 98.4% (active).
As for `CCCN1CCN(CCCNC(=O)CN2C(=O)COc3ccccc32)CC1`, the inhibition is -3.58%.
For the molecule `c1csc(-c2cn3c(n2)SCC3)c1`, the inhibition was 92.3% (active).
On to `O=C(COC(=O)COc1cc(Cl)c(Cl)cc1Cl)NC1CC1`, for which the inhibition was -25.6%.
As to `Cc1cc(C)n(-c2ccc(C(=O)O)cc2[N+](=O)[O-])n1`, the inhibition is -3.49%.
Take `COc1ccc2[nH]c3ccc(OC)cc3c2c1`: the inhibition is 97.3% (active).
Take `COc1ccc(Br)cc1/C=N/n1c(C)nnc1C`: the inhibition is -4.68%.
Then `O=C(NCc1cccs1)c1ccc(CS(=O)Cc2ccccc2Cl)o1` (stereo not drawn), with 21.5%; and `CC(C)n1cnc2c(NCc3ccccc3)cc(N[C@@H](CO)Cc3ccccc3)cc21`, with -30.8%.
`CN(CC(=O)Nc1ccc(OC(F)F)cc1)S(=O)(=O)/C=C/c1ccccc1`: the inhibition is 0.776%.
Then `CCN(C(=O)CSc1ncnc2c1cnn2-c1ccccc1)C1CCS(=O)(=O)C1` (stereo not drawn), with 8.44%; and `COc1cc(NC(=O)CSC(=S)N2CCCC2)c(OC)cc1Cl`, with -2.05%; and `COC(=O)c1ccc(SCc2ccccc2)nc1`, with -2.47%.
With `COc1ccc(C(=O)/C=C/c2ccc(-c3ccccc3)cc2)cc1CSCC(=O)O` the figure was 99.2% (active); with `COc1cc2c(cc1OC)C(C(=O)Nc1cc(C)c(OC)c(C)c1)CC(=O)N2` (stereo not drawn), -6.22%.
With `O=Cc1cn(Cc2ccccc2)nc1-c1cccnc1`, the inhibition is -2.35%.
Regarding `C=CC[C@@H](CC(=O)N[C@H](CO)Cc1ccccc1)C(=O)N[C@@H](COC(=O)[C@@H](CC=C)Cc1ccc(F)cc1)Cc1c[nH]c2ccccc12`, the inhibition is 10.3%.
For the molecule `Cc1cc(=O)oc2cc(NC(=O)C(C)Oc3ccccc3)ccc12` (stereo not drawn), the inhibition is -2.52%.
Turning to `Cc1cc(N=Nc2ccc3ccccc3c2)ccc1O`, the inhibition is 86% (active).
As for `O=C(CSc1nc(O)c(Cc2ccccc2)c(=O)[nH]1)Nc1nc2c(s1)CCCC2`, the inhibition was 99.1% (active).
`O=C(CCc1nc(-c2ccccc2)no1)Nc1cccc(C(=O)NC2CC2)c1`: the inhibition is 28.1%.
`CC(=O)c1ccc(S(=O)(=O)Nc2ccc(-c3ccc4nncn4n3)cc2)cc1`: the inhibition is -13.1%.
For the molecule `CN(CC(=O)NC1CCCCC1)S(=O)(=O)c1cccc2cccnc12`, the inhibition was 89.5% (active).
With `CCOC(=O)N1CCN(C(=S)Nc2ccc(C)cc2C)CC1` the figure was -22.4%; with `Cc1cccc(CSc2nc3c(c(=O)n2C)SCC3)c1`, 99% (active); with `c1ccc2cc(CCCc3cc4ccccc4cn3)ncc2c1`, 2.21%.
Then `O=C(/C=C/c1ccc(Cl)cc1Cl)NCc1ccco1`, with -6.98%; and `CSc1nsc(SCC(=O)Nc2cc(C(=O)O)ccc2C)n1`, with 8.91%; and `COc1ccc(S(=O)(=O)Nc2ccc(O)c(Sc3nc4ccccc4s3)c2)cc1`, with 17.5%.
With `CCOc1cc(/C=C2\C(=N)N3N=C(C)SC3=NC2=O)ccc1OCCOc1ccccc1` the figure was -3.65%; with `O=C(COC(=O)c1ccccn1)NNC(=O)c1ccc(Br)cc1`, -1.13%; with `CCOC(=O)c1c(C)oc2cc(Sc3ccccc3)c(O)c(O)c12`, -12.1%.
For the molecule `COc1ccc(NC(=O)CSc2ccc(-c3ccco3)nn2)c(OC)c1`, the inhibition is 0.2%.
With `CN1C(=O)/C(=C/c2ccco2)SC1=Nc1cccc(C(=O)O)c1`, the inhibition was 1.79%.
With `COc1cc(S(=O)(=O)N2CCN(C(=O)C3CC3)CC2)ccc1NC(C)=O` the figure was -5.34%; with `O=C(CSc1nc2[nH]c(=O)[nH]c(=O)c2s1)Nc1cccc(F)c1`, 98.7% (active); with `CCOc1ccc(NC(=O)COc2ccc(C(=O)N3CCC(C(N)=O)CC3)cc2OC)cc1`, -0.853%.
With `Cc1c(NC(=O)CSCc2ccccc2)cccc1C(=O)O` the figure was -23.6%; with `Cc1noc(NS(=O)(=O)c2ccc(N/C=C/C(=O)c3ccccc3)cc2)c1C`, 85.4% (active); with `O=C(NCc1ccccc1)C1=C[C@@H](c2ccccc2)C[C@@H](OCCCCO)O1`, -16.2%.
In the case of `O=C(CSc1nc(-c2ccccc2)cs1)Nc1cccc([N+](=O)[O-])c1`, the inhibition is 98% (active).
Consider `CCOC(=O)CSc1nc(C)c(Oc2ccc(Cl)cc2Cl)c(=O)[nH]1`, for which the inhibition is -20.9%.
Then `Cc1cc(SCc2c(F)cccc2Cl)nc(=O)[nH]1`, with 35.2%.
With `CCn1c(SCC(=O)Nc2nccs2)nnc1-c1ccco1` the figure was -4.02%; with `NS(=O)(=O)c1ccc(NC(=O)COC(=O)CCc2c[nH]c3ccccc23)cc1`, 23.6%; with `CC(=O)c1c(OCC(=O)N(C)C2CCCCC2)ccc2c(C)cc(=O)oc12`, -4.49%.
Then `CCN(c1ccccc1)S(=O)(=O)c1ccc(C(=O)Nc2ccccc2OC)cc1`, with 2.02%.
For the molecule `Cc1ccc(Cl)c(OCC(=O)N(C)CC(=O)Nc2ccc(N3CCOCC3)cc2)c1`, the inhibition is 52.9%.
With `CC(C)(C)NC(=O)CSC(=Nc1ccccc1F)NC#N` the figure was 98.7% (active).
